Compound activity: PubChem BioAssay, National Center for Advancing Translational Sciences (NCATS)
NS1 inh – influenza NS1 inhibition; Potency, µM (series often up to 46.1 µM), without a hit: at the highest dose activity, positive = more growth; hit rate 0.4% among 270,000; AID 2326; calls by dose curve; further: potency means the concentration at half of the fitted maximal effect; actives are rising curves; nearly all actives have a fitted effect of over 50% in size
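Recovery from NS1-induced slow growth read by OD600 in budding yeast switched to galactose assay medium (pH 6.0, -URA) at 1:100 dilution. Compound 23 nl per well; the matching strain lacking NS1 serves as control.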
Pf growth 48h – inhibits P. falciparum growth in the first generation, 48 h; P. falciparum luciferase growth in erythrocytes, 48 h; Potency, µM (highest dose often 28.7 µM), without a hit: top-dose activity change, negative = inhibition, hits mostly inhibitors; hit rate 5.9% among 310,000; AID 504832; further: potency means the concentration at half of the fitted maximal effect; on the % scale 0 is the no-effect control and ±100 the full control effect
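Cell-based growth assay: transgenic P. falciparum expressing firefly luciferase, cultured in red cells within RPMI 1640 containing 0.5% w/v Albumax, 24 mM bicarbonate and gentamycin. A drop in luciferase activity indicates inhibition.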
SARS PLP yeast – blocks SARS-CoV papain-like protease in a yeast assay | S. cerevisiae expressing SARS-CoV PLpro, growth rescue | Potency, µM (titrated, usually from 32.9 µM), for the others: top-dose activity, positive = growth rescue, most hits filed as activators | hit rate 0.19% among 330,000 | AID 485353; calls by dose curve; further: potency means the concentration at half of the fitted maximal effect; 0% is about no effect; nearly all actives have a fitted effect of over 55% in size
Pf growth 96h – P. falciparum growth inhibition at 96 hour, primary screen for plastid delayed-death inhibitors | AID 504834 | P. falciparum luciferase reporter growth, 96 h | hit rate 6.9% among 320,000 | Potency, µM (top dose mostly 28.7 µM), without a hit: at the highest dose activity change, negative = inhibition, usual class: inhibitors; further: potency means the concentration at half of the fitted maximal effect; on the % scale 0 is the no-effect control and ±100 the full control effect
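Infected RBCs, 2% Hct / 0.05% parasitemia final; luciferase-reporter P. falciparum; cpd 96 h, 37 C, 5% CO2; luciferase detection reagent; luminescence.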
Cycloheximide cs – counter-screen for Shiga toxin inhibitors: cycloheximide protein synthesis inhibition | cell reporter, cycloheximide protein synthesis inhibition counterscreen | max response, % | hit rate 12% among 300,000 | AID 2314; in the data active means max response mostly above about 13%, no sharp cut-off; inactive means mostly below about 14%; further: read at 38.3 µM for the half of the compounds with a filed dose; 0% is about no effect
Shiga inhibitor – inhibitors of Shiga toxin in Vero cells | Vero cells, Shiga toxin protein synthesis inhibition reporter | inhibition, % at 38.7 µM | hit rate 9.2% among 290,000; in the data active means inhibition mostly above about 28%, no sharp cut-off; inactive means mostly below about 43%; further: 0% is about no effect
The depositor's hits bear a star. This is a sample that favours compounds with a hit; in the whole collection about 21% have one here. Unless noted, the call rests on the fitted dose curve; in most records, active means well fitted inhibition curve with a large enough effect; inconclusive means small, poorly fitted or top-dose-only effect, or another doubt; inactive means no such curve, though single readings can be large or run the other way.

Results for O=C(N/N=C\c1cc2c(cc1Cl)OCO2)c1cccnc1 ?
NS1 inh: 15.4%; Pf growth 48h: -26.9%; SARS PLP yeast: 1.9%; Pf growth 96h: inconclusive; Cycloheximide cs: 10.3; Shiga inhibitor: 11.5

How did CC(C)(C)OC(=O)NCc1ccc(CNC(=O)c2nc[nH]c2C(=O)NCc2ccccc2)cc1 do in these assays?
Pf growth 48h: 10.4µM*; SARS PLP yeast: -5.9%; Pf growth 96h: 2.94µM*

Results for CCN(CC)S(=O)(=O)c1ccc(OC)c(NC(=O)CSc2cc(C)ccc2C)c1 ?
NS1 inh: 23.2%; Pf growth 48h: inconclusive; SARS PLP yeast: 8.3%; Pf growth 96h: inconclusive; Cycloheximide cs: 1.0; Shiga inhibitor: 22.7

What do the screens show for `CCOC(=O)CSc1nc2c(sc(=S)n2-c2ccccc2)c(=O)n1-c1ccc(OC)cc1OC`?
NS1 inh: inconclusive; Pf growth 48h: 10.4µM*; SARS PLP yeast: -1.0%; Pf growth 96h: 10.8%; Cycloheximide cs: 8.0; Shiga inhibitor: 11.5

What do the screens show for `CNCCCOc1cccc(Oc2ccccc2)c1`?
NS1 inh: 1.8%; Pf growth 48h: inconclusive; SARS PLP yeast: 0.7%; Pf growth 96h: 19.5%; Cycloheximide cs: 34.1*; Shiga inhibitor: 100.2*

Results for Cn1c(=O)c2c(nc(CN3CCc4ccccc4C3)n2Cc2ccccc2)n(C)c1=O ?
NS1 inh: -50.0%; Pf growth 48h: 13.1µM*; SARS PLP yeast: -0.6%; Pf growth 96h: 11.7µM*; Cycloheximide cs: -4.2; Shiga inhibitor: -3.5

What do the screens show for `CCc1nnc(NC(=O)Nc2ccc(Cl)cc2)s1`?
NS1 inh: 5.2%; Pf growth 48h: inconclusive; SARS PLP yeast: 0.8%; Pf growth 96h: inconclusive; Cycloheximide cs: 25.5*; Shiga inhibitor: 51.8*

How did CC1(c2ccccc2)NC(=O)N(CC(=O)NNC(=O)c2cccc(Cl)c2)C1=O (stereo not drawn) do in these assays?
Pf growth 48h: 14.7%; SARS PLP yeast: 1.9%; Pf growth 96h: 23.2%

Results for Cc1csc(NC(=O)C2CCCO2)n1 (stereo not drawn) ?
NS1 inh: -1.8%; Pf growth 48h: 27.5%; SARS PLP yeast: 6.9%; Pf growth 96h: 38.4%; Cycloheximide cs: -3.3; Shiga inhibitor: 22.9

Results for CC(=O)c1cc2c(cc1NS(=O)(=O)c1ccccc1Br)OCO2 ?
NS1 inh: 6.8%; Pf growth 48h: -9.4%; SARS PLP yeast: 0.4%; Pf growth 96h: 10.5%; Cycloheximide cs: -1.0; Shiga inhibitor: 27.0

What do the screens show for `Cc1ccc(OCc2cc(C(=O)N3CCc4[nH]cnc4C3c3ccccn3)no2)cc1C` (stereo not drawn)?
NS1 inh: 12.7%; Pf growth 48h: -7.6%; SARS PLP yeast: 3.8%; Pf growth 96h: 40.8%; Cycloheximide cs: 1.4; Shiga inhibitor: -4.7

What do the screens show for `CC(C)=NNc1nc(-c2ccc(N3C(=O)CCC3=O)cc2)cs1`?
NS1 inh: 16.3%; Pf growth 48h: 0.0%; SARS PLP yeast: -1.7%; Pf growth 96h: -1.1%; Cycloheximide cs: 20.0*; Shiga inhibitor: 14.1

Results for Cc1cnc(C(=O)OCC(=O)Nc2ccc(Br)cc2F)cn1 ?
Pf growth 48h: 58.0%; SARS PLP yeast: -4.7%; Pf growth 96h: 42.7%

How did O=C(CCSc1nc2ccccc2s1)N/N=C/c1c(O)ccc2ccccc12 do in these assays?
NS1 inh: inconclusive; Pf growth 48h: inconclusive; SARS PLP yeast: -8.1%; Pf growth 96h: 2.94µM*; Cycloheximide cs: -1.0; Shiga inhibitor: -1.0

What do the screens show for `CCOC(=O)COc1ccc(Br)cc1C1NC(=O)NC(C)=C1C(=O)NCc1ccccc1` (stereo not drawn)?
NS1 inh: -5.3%; Pf growth 48h: 28.1%; SARS PLP yeast: -9.8%; Pf growth 96h: inconclusive; Cycloheximide cs: -2.5; Shiga inhibitor: -4.7

What do the screens show for `COc1cccc(C(=O)Nc2ccc(-n3nncc3C(C)(C)C)cc2)c1`?
Pf growth 48h: -0.8%; SARS PLP yeast: 1.4%; Pf growth 96h: 18.4%; Cycloheximide cs: 21.1*; Shiga inhibitor: 64.3*

How did O=C(Nc1ccn(-c2ccccc2)n1)c1ccc(S(=O)(=O)N2CCCCCC2)cc1 do in these assays?
NS1 inh: -127.2%; Pf growth 48h: 1.04µM*; SARS PLP yeast: 2.5%; Pf growth 96h: inconclusive; Cycloheximide cs: -2.8; Shiga inhibitor: 11.0

Results for CCOC(=O)c1[nH]c(C)c(C(=O)OCCOc2cccc(C)c2)c1C ?
NS1 inh: -5.0%; Pf growth 48h: 7.38µM*; SARS PLP yeast: 22.7%; Pf growth 96h: 2.62µM*; Cycloheximide cs: 21.5*; Shiga inhibitor: 10.3

What do the screens show for `CC(C)(C)c1ccc(COc2ccsc2C(=O)O)cc1`?
Pf growth 48h: inconclusive; SARS PLP yeast: 0.1%; Pf growth 96h: 6.9%; Cycloheximide cs: 20.8*; Shiga inhibitor: 35.4*

Results for C/C=N/NC(=O)c1cc(Br)ccc1O ?
NS1 inh: -3.9%; Pf growth 48h: 27.3%; SARS PLP yeast: -7.4%; Pf growth 96h: 10.2%; Cycloheximide cs: 11.8; Shiga inhibitor: 20.4

What do the screens show for `CC(C)(C)OC(=O)NCc1ccc(CNC(=O)c2[nH]cnc2C(=O)N[C@@H](Cc2ccccc2)C(=O)OC(C)(C)C)cc1`?
NS1 inh: inconclusive; Pf growth 48h: 10.4µM*; SARS PLP yeast: 5.2%; Pf growth 96h: inconclusive; Cycloheximide cs: -1.1; Shiga inhibitor: -5.9

How did COc1ccccc1N1CCN(C2CCN(S(=O)(=O)c3ccc4ccccc4c3)CC2)CC1 do in these assays?
NS1 inh: -5.6%; Pf growth 48h: 13.1µM*; SARS PLP yeast: 3.3%; Pf growth 96h: inconclusive; Cycloheximide cs: -1.8; Shiga inhibitor: 44.1

What do the screens show for `CCOC(=O)C1(Cc2cccc(Cl)c2)CCCN(C(=O)c2cc(C(C)C)nn2C)C1` (stereo not drawn)?
NS1 inh: -39.0%; Pf growth 48h: inconclusive; SARS PLP yeast: -2.8%; Pf growth 96h: -7.5%; Cycloheximide cs: 31.8*; Shiga inhibitor: 35.5

What do the screens show for `Cc1ccc(OCCC(=O)OC(C)C(=O)Nc2ccc(Cl)cn2)cc1` (stereo not drawn)?
Pf growth 48h: 0.0%; SARS PLP yeast: -2.1%; Pf growth 96h: -2.7%

How did COc1ccc(-c2cn3nc(SCC(=O)NC4CCCCC4)ccc3n2)cc1 do in these assays?
NS1 inh: 9.2%; Pf growth 48h: 92.0%; SARS PLP yeast: -0.6%; Pf growth 96h: inconclusive; Cycloheximide cs: 49.9*; Shiga inhibitor: 94.6*

How did Cc1noc(/C=C/c2ccccc2F)c1S(=O)(=O)N1CCC(C(=O)N2CCN(C)CC2)CC1 do in these assays?
NS1 inh: -10.0%; Pf growth 48h: -0.7%; SARS PLP yeast: 2.1%; Pf growth 96h: -19.7%; Cycloheximide cs: -1.9; Shiga inhibitor: -3.5

What do the screens show for `O=c1c2ccccc2oc2ccc(NCCCN3CCOCC3)cc12`?
NS1 inh: 1.5%; Pf growth 48h: 312.4%; SARS PLP yeast: 5.1%; Pf growth 96h: 216.2%; Cycloheximide cs: 35.6*; Shiga inhibitor: 43.3*
